Where a structure was tested more than once in an assay, its records may differ in their call. Activity calls are given as the source filed them. The calls were made as follows: active = hit-call score of the fitted dose curve at least 0.9, where 1 is the maximum; inactive = score below 0.9.
Key:
[1] = read-out: Transforming growth factor beta 1 (TGFb1), TGFB1 (gene 7040); test: BSK_KF3CT_TGFb1: BioMAP Diversity Plus: KF3CT Assay for Transforming growth factor beta 1 (TGFb1) Biomarker Activity (AID 2283072); details: primary human keratinocytes with fibroblasts; actives raise or lower the signal
Procedure, shortened: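 Human keratinocyte/foreskin fibroblast co-culture; TGF-b1 measured by ELISA 24 h after dosing, fitted bidirectionally versus DMSO. Cytotoxicity checked in parallel cultures by total protein (SRB staining, 560 nm).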

[2] = read-out: C-C motif chemokine 2 (Homo sapiens) (UniProt P13500); test: BSK_KF3CT_MCP1: BioMAP Diversity Plus: KF3CT Assay for Monocyte Chemoattractant Protein 1 (MCP1/CCL2) Biomarker Activity (AID 2283073); details: primary human keratinocytes with fibroblasts; actives raise or lower the signal
Procedure, shortened: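 Human keratinocyte plus foreskin fibroblast primary co-culture exposed to chemical for 24 h. MCP-1 levels measured by ELISA. Bidirectional curve fitting relative to DMSO negative control as baseline.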

[3] = read-out: Matrix Metallopeptidase 9 (MMP9), MMP9 (gene 4318); test: BSK_KF3CT_MMP9: BioMAP Diversity Plus: KF3CT Assay for Matrix Metallopeptidase 9 (MMP9) Biomarker Activity (AID 2283074); details: primary human keratinocytes with fibroblasts; actives raise or lower the signal;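 as to AC50: MMP9 protein level quantified by ELISA in the co-culture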
Procedure, shortened: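 Human keratinocyte and foreskin fibroblast co-culture exposed to chemicals for 24 h; MMP9 biomarker measured by ELISA, bidirectional fitting relative to DMSO; cytotoxicity tracked by SRB total protein staining in parallel cultures.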

[4] = read-out: urokinase plasminogen activator (uPA), PLAU (gene 5328); test: BSK_KF3CT_uPA: BioMAP Diversity Plus: KF3CT Assay for urokinase plasminogen activator (uPA) Biomarker Activity (AID 2283075); details: primary human keratinocytes with fibroblasts; actives raise or lower the signal
Procedure, shortened: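 Primary human keratinocyte/foreskin fibroblast co-culture exposed to chemical; uPA measured by ELISA at 24 h. Bidirectional fit versus DMSO, with parallel SRB total-protein staining for cytotoxicity.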

[5] = read-out: CD40, CD40 (gene 958); test: BSK_LPS_CD40: BioMAP Diversity Plus: LPS Assay for CD40 Biomarker Activity (AID 2283076); details: primary human HUVEC with PBMC; actives raise or lower the signal
Procedure, shortened: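 Primary human umbilical vein endothelial cells co-cultured with peripheral blood mononuclear cells, LPS-stimulated, were dosed with chemical and read 24 h later. CD40 levels were measured by ELISA and fitted bidirectionally against DMSO as negative control and baseline.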

[6] = read-out: E-selectin (Homo sapiens) (UniProt P16581); test: BSK_LPS_Eselectin: BioMAP Diversity Plus: LPS Assay for Eselectin Biomarker Activity (AID 2283077); details: primary human HUVEC with PBMC; actives raise or lower the signal
Procedure, shortened: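 Human umbilical vein endothelial cells co-cultured with peripheral blood mononuclear cells under LPS stimulation; E-selectin measured by ELISA 24 h after chemical dosing. Activity fitted bidirectionally against DMSO as negative control and baseline.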

[7] = read-out: Interleukin-8 (IL8), CXCL8 (gene 3576); test: BSK_LPS_IL8: BioMAP Diversity Plus: LPS Assay for Interleukin-8 (IL8) Biomarker Activity (AID 2283078); details: primary human HUVEC with PBMC; actives raise or lower the signal
Procedure, shortened: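 Human umbilical vein endothelial cells co-cultured with PBMC were stimulated with LPS; IL-8 levels were measured by ELISA 24 h after chemical dosing. Activity was fitted bidirectionally against DMSO as negative control and baseline.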

[8] = BSK_LPS_PGE2: BioMAP Diversity Plus: LPS Assay for Prostaglandin E2 (PGE2) Biomarker Activity (AID 2283082); details: primary human HUVEC with PBMC; actives raise or lower the signal;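 as to AC50: secreted prostaglandin E2 measured by ELISA in LPS-stimulated co-culture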
Procedure, shortened: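 HUVEC plus human PBMC co-culture stimulated with LPS; secreted PGE2 quantified by ELISA 24 h after chemical dosing. Activity fitted bidirectionally against DMSO baseline; parallel SRB staining (0.1% SRB after 10% TCA fixation, 560 nm) flags overt cytotoxicity.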

[9] = read-out: Tissue Factor, F3 (gene 2152); test: BSK_LPS_TissueFactor: BioMAP Diversity Plus: LPS Assay for Tissue Factor Biomarker Activity (AID 2283084); details: primary human HUVEC with PBMC; actives raise or lower the signal
Procedure, shortened: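 Human umbilical vein endothelial cells co-cultured with peripheral blood mononuclear cells were dosed and stimulated with LPS. Cell-surface CD142 was quantified by ELISA at 24 h. Activity was fitted bidirectionally against DMSO baseline.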

[10] = read-out: Tumor necrosis factor (Homo sapiens) (UniProt P01375); test: BSK_LPS_TNFa: BioMAP Diversity Plus: LPS Assay for Tumour Necrosis Factor alpha (TNFa) Biomarker Activity (AID 2283085); details: primary human HUVEC with PBMC; actives raise or lower the signal
Procedure, shortened: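 Human umbilical vein endothelial cells co-cultured with PBMC and stimulated with LPS. TNFa was measured by ELISA 24 h after chemical dosing, fitted bidirectionally relative to DMSO.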

[11] = read-out: Vascular cell adhesion molecule 1 (VCAM1), VCAM1 (gene 7412); test: BSK_LPS_VCAM1: BioMAP Diversity Plus: LPS Assay for Vascular cell adhesion molecule 1 (VCAM1) Biomarker Activity (AID 2283086); details: primary human HUVEC with PBMC; actives raise or lower the signal
Procedure, shortened: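 Human umbilical vein endothelial cells co-cultured with PBMC and stimulated with LPS; VCAM-1 measured by ELISA 24 h after dosing. Bidirectional curve fitting against DMSO baseline; cytotoxicity tracked in parallel by SRB total-protein staining.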

[12] = read-out: CD38, CD38 (gene 952); test: BSK_SAg_CD38: BioMAP Diversity Plus: SAg Assay for CD38 Biomarker Activity (AID 2283087); details: primary human HUVEC with PBMC; actives raise or lower the signal
Procedure, shortened: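 Human HUVEC plus PBMC co-culture stimulated with superantigen; CD38 measured by ELISA 24 h after chemical dosing. Fluorescence read-out, bidirectional fit against DMSO; cytotoxicity tracked in parallel by SRB and Alamar Blue.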

[13] = read-out: Monocyte Chemoattractant Protein-1 (MCP1), CCL2 (gene 6347); test: BSK_SAg_MCP1: BioMAP Diversity Plus: SAg Assay for Monocyte Chemoattractant Protein-1 (MCP1) Biomarker Activity (AID 2283090); details: primary human HUVEC with PBMC; actives raise or lower the signal
Procedure, shortened: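 MCP-1 levels in the endothelial–PBMC SAg co-culture were quantified by ELISA at 24 h post-dosing; both increases and decreases versus DMSO scored. Cytotoxicity monitored by SRB total protein in parallel cultures.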

[14] = read-out: E-selectin (Homo sapiens) (UniProt P16581); test: BSK_SAg_Eselectin: BioMAP Diversity Plus: SAg Assay for Eselectin Biomarker Activity (AID 2283091); details: primary human HUVEC with PBMC; actives raise or lower the signal
Procedure, shortened: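 HUVEC co-cultured with PBMC, compound dosed then read at 24 h; E-selectin measured by ELISA. Activity fitted bidirectionally against DMSO as negative control and baseline.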

[15] = read-out: Monocyte Chemoattractant Protein-1 (MCP1), CCL2 (gene 6347); test: BSK_LPS_MCP1: BioMAP Diversity Plus: LPS Assay for Monocyte Chemoattractant Protein-1 (MCP1) Biomarker Activity (AID 2283081); details: primary human HUVEC with PBMC; actives raise or lower the signal
Procedure, shortened: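 HUVEC plus PBMC co-culture (human primary cells, LPS system) exposed to test chemical for 24 h; MCP-1 measured by ELISA. Bidirectional curve fitting against DMSO baseline; parallel SRB total-protein staining flags overt cytotoxicity.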

[16] = read-out: Macrophage colony-stimulating factor (MCSF), CSF1 (gene 1435); test: BSK_LPS_MCSF: BioMAP Diversity Plus: LPS Assay for Macrophage colony-stimulating factor (MCSF) Biomarker Activity (AID 2283083); details: primary human HUVEC with PBMC; actives raise or lower the signal
Procedure, shortened: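 Human umbilical vein endothelial cells co-cultured with peripheral blood mononuclear cells were exposed to compound for 24 h. M-CSF levels were measured by ELISA, and bidirectional curve fitting used DMSO as the negative control and baseline.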

[17] = BSK_LPS_SRB: Viability Assessment in the BioMAP Diversity Plus: LPS Assay (AID 2283079); details: primary human HUVEC with PBMC;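 also: total protein by sulforhodamine B absorbance as a cytotoxicity measure; measured one day after compound addition; fitted in both directions against DMSO so loss or gain of signal counts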
Procedure, shortened: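 Human umbilical vein endothelial cells co-cultured with PBMC (LPS system) were dosed for 24 h. Total protein was stained with 0.1% sulforhodamine B after 10% TCA fixation, read at 560 nm, and fitted bidirectionally against DMSO baseline.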

Measured: AC50

Tumor necrosis factor (Homo sapiens), sequence (P01375 whole entry, looked up): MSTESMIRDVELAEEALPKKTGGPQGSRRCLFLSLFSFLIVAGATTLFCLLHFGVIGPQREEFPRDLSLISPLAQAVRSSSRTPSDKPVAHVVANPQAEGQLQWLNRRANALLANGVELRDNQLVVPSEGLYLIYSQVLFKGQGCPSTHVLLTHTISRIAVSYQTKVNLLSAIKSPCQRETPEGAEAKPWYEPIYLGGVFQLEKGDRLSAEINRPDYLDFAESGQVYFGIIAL
E-selectin (Homo sapiens), sequence (P16581 whole entry, looked up): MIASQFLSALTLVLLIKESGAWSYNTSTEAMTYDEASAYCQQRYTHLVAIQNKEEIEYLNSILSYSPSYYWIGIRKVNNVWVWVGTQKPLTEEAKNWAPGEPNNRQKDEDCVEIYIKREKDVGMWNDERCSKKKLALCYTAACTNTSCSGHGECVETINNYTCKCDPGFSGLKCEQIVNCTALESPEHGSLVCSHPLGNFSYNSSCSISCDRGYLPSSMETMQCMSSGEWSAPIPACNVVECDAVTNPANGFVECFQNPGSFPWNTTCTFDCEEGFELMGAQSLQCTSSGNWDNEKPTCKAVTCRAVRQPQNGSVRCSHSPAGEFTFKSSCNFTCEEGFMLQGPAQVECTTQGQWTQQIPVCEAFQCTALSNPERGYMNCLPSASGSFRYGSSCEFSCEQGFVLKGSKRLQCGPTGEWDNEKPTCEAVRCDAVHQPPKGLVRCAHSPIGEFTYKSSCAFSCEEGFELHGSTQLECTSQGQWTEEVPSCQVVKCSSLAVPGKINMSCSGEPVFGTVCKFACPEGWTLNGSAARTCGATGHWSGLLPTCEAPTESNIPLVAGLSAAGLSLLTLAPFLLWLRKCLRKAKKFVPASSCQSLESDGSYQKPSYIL

CC1(C)C2=CCCC(C)(C)[C@]23CC[C@H]1C3
active: [1] 7.31 µM | [2] 20 µM
inactive: [3] | [4] | [5] | [6] | [7] | [8] | [9] | [10] | [11] | [12] | [13]

c1ccc(CCc2ccccc2)cc1
active: [1] 12.8 µM | [2] 20 µM | [3] 28.5 µM | [4] 20 µM | [5] 30.9 µM | [6] 31.9 µM | [7] 20 µM | [9] 31.1 µM | [11] 31.8 µM | [12] 30.2 µM | [13] 31.5 µM
inactive: [8] | [10]

C=C(C)C(=O)OCCOCCOCCOCCOC(=O)C(=C)C
inactive: [1] | [2] | [3] | [4] | [5] | [6] | [7] | [8] | [9] | [10] | [11] | [12] | [13] | [14]

Clc1cc(Cl)c(-c2c(Cl)c(Cl)cc(Cl)c2Cl)cc1Cl
inactive: [7] | [8] | [9] | [10] | [13]
active: [1] 4.16 µM | [2] 10 µM | [3] 8.51 µM | [4] 10 µM | [5] 10 µM | [6] 8.81 µM | [11] 3.5 µM | [12] 15.6 µM

CCN(CC)C(=O)N(CC)CC
inactive: [1] | [2] | [3] | [4] | [5] | [6] | [7] | [8] | [9] | [10] | [11] | [12] | [13]

CC(CN=Cc1ccccc1O)N=Cc1ccccc1O (configuration not stated)
inactive: [2] | [3] | [4] | [5] | [6] | [7] | [15] | [8] | [16] | [9] | [10] | [11] | [12] | [13]
active: [7] 0.151 µM

O=C(Nc1ccc2c(O)c(N=Nc3ccc(N=Nc4ccc(S(=O)(=O)O)cc4)cc3)c(S(=O)(=O)O)cc2c1)c1ccccc1
inactive: [2] | [3] | [4] | [5] | [6] | [7] | [17] | [8] | [9] | [10] | [11] | [12] | [13]

CC=Cc1ccc(OCC)c(O)c1
active: [8] 0.44 µM
inactive: [1] | [2] | [3] | [4] | [5] | [6] | [9] | [10] | [11] | [12] | [13] | [14]

CCCCOC(=O)CCCCCCCC(=O)OCCCC
inactive: [1] | [2] | [3] | [4] | [5] | [6] | [7] | [8] | [9] | [10] | [11] | [12] | [13]

COc1ccc(CCN2CCC(Nc3nc4ccccc4n3Cc3ccc(F)cc3)CC2)cc1
active: [3] 5 µM | [12] 5 µM
inactive: [1] | [2] | [4] | [5] | [6] | [7] | [8] | [9] | [10] | [11] | [13]

O=CN1CCOCC1
inactive: [2] | [3] | [4] | [5] | [6] | [7] | [8] | [9] | [10] | [11] | [12] | [13]

C=CC(C)(O)CCC=C(C)C (configuration not stated)
inactive: [2] | [3] | [4] | [5] | [6] | [7] | [8] | [9] | [10] | [11] | [12] | [13]

Reference: PubChem BioAssay (EPA / NIEHS)
